Measured values taken from PubChem BioAssay (Tox21).
“And” between values parts separate entries of the source, which are not always exact repeats. Identical values can stand only once. Results filed as inconclusive are left out. Where a call stands in place of a potency, no number is given. More than one record can exist for a structure, and the calls need not agree. The source made the active and inactive calls. Unless noted, calls come from the whole dose curve.

What was measured:
[1] = qHTS assay to identify small molecule antagonists of the vitamin D receptor (VDR) signaling pathway - cell viability counter screen (AID 743225; active = well fitted curve in the direction sought with a large enough effect in the repeat runs; an effect the other way counts as inactive or inconclusive; note: nearly all actives have a fitted effect of over 50% in size; note: potency is the fitted concentration of half-maximal effect)
Method in brief: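 Viability counter screen run in the same wells as the beta-lactamase reporter assay: HEK 293T VDR-UAS-bla cells, 16 h compound exposure at 37C with 3 nM (final) 1-alpha,25-dihydroxyvitamin D3. CellTiter-Glo luminescence, 30 min, room temperature.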

[2] = qHTS assay to identify small molecule agonists of the NFkB signaling pathway - cell viability counter screen (AID 1159515); note: nearly all actives have a fitted effect of over 55% in size; note: potency is the fitted concentration of half-maximal effect
Method in brief: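 Luminescence from CellTiter-Glo (30 min, room temperature) gives viability, measured in the same wells as the beta-lactamase reporter read. Cells were NFkB-bla ME-180, 2,000 per well, treated 5 hr with compounds.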

[3] = qHTS assay to identify small molecule agonists of the endoplasmic reticulum stress response signaling pathway (AID 1159516; active = well fitted activation curve with a large enough effect in the signal ratio in the repeat runs, not every such curve was filed as active; the % refers to the signal ratio; note: potency is the fitted concentration of half-maximal effect)
Method in brief: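 Read-out is beta-lactamase cleavage of a FRET substrate (405 nm excitation; 460 and 530 nm emissions) in ESRE-bla HeLa cells after a 5 hr compound exposure at 37 C. Substrate incubation ran 2 hr at room temperature.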

[4] = qHTS assay to identify small molecule agonists of the endoplasmic reticulum stress response signaling pathway - cell viability counter screen (AID 1159517); note: nearly all actives have a fitted effect of over 50% in size; note: potency is the fitted concentration of half-maximal effect
Method in brief: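 Cells, HeLa ESRE-bla; density, 1,500/well; dosing, 5 hr at 37 C, 5% CO2; readout, CellTiter-Glo luminescence after 30 min RT.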

[5] = qHTS assay to identify small molecule antagonists of the retinoid-related orphan receptor gamma (ROR-gamma) signaling pathway - cell viability counter screen (AID 1159520; active = well fitted curve in the direction sought with a large enough effect in the repeat runs; an effect the other way counts as inactive or inconclusive; note: nearly all actives have a fitted effect of over 50% in size; note: potency is the fitted concentration of half-maximal effect)
Method in brief: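 Cytotoxicity was read from cellular ATP (CellTiter-Glo luminescence) after 16 hr at 37 C with 1 uM doxycycline induction. The inducer was added 2 hr after compound transfer to Tet-on ROR gamma CHO cells.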

[6] = qHTS assay to identify small molecule agonists of the AP-1 signaling pathway - cell viability counter screen (AID 1159525); note: nearly all actives have a fitted effect of over 55% in size; note: potency is the fitted concentration of half-maximal effect
Method in brief: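 Luminescent ATP readout (Cell Titer Glo, 30 min RT), normalised to DMSO and tetra n-octyl ammonium bromide controls. Cells were ME-180 AP-1-bla in 0.5% dialyzed FBS Opti-MEM, with a 5 h, 37 °C compound exposure.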

[7] = qHTS assay to identify small molecule agonists of the AP-1 signaling pathway (AID 1159526)
[8] = target: Retinoic acid receptor RXR-alpha (Homo sapiens) (UniProt P19793); test: qHTS assay to identify small molecule agonists of the RXR signaling pathway (AID 1159527); note: nearly all actives have a fitted effect of over 35% in size; note: potency is the fitted concentration of half-maximal effect
Retinoic acid receptor RXR-alpha (Homo sapiens), sequence (P19793 whole entry, looked up): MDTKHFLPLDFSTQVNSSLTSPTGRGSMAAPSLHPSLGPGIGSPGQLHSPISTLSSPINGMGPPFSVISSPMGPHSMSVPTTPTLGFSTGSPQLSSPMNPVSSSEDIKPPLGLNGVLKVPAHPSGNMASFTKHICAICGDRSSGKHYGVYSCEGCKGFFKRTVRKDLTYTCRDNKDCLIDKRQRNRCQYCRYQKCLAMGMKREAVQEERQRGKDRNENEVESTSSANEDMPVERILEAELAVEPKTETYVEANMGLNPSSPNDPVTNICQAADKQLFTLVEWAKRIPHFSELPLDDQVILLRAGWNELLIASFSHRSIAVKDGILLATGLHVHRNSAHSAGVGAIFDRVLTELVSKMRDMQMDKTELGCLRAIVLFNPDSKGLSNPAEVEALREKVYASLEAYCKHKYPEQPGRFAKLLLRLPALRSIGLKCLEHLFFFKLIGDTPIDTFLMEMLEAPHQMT
Method in brief: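 Agonist mode; 9-cis retinoic acid positive control. HEK 293T UAS-bla reporter cells, 2% charcoal-stripped FBS, 16 hr compound exposure at 37 C/5% CO2. LiveBLAzer B/G FRET substrate 2 hr RT; ex 405, em 460/530 nm.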

[9] = target: Nuclear receptor ROR-gamma (Homo sapiens) (UniProt P51449); test: qHTS assay to identify small molecule antagonists of the retinoid-related orphan receptor gamma (ROR-gamma) signaling pathway (AID 1159521; active = well fitted curve in the direction sought with a large enough effect in the repeat runs; an effect the other way counts as inactive or inconclusive; note: nearly all actives have a fitted effect of over 50% in size; note: potency is the fitted concentration of half-maximal effect)
Method in brief: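 Luminescence readout (ONE-Glo, 30 min RT) after 16 h doxycycline induction; loss of signal scored as antagonism. CHO cells with TET-inducible RORγ and RORE-LUC reporter; compounds added 2 h before 1 uM final doxycycline.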

Structure (SMILES)	Potency [1]	Potency [2]	Potency [3]	Potency [4]	Potency [5]	Potency [6]	Potency [7]	Potency [8]	Potency [9]
COc1ccc(C(Cl)=C(c2ccc(OC)cc2)c2ccc(OC)cc2)cc1	inactive	inactive	inactive	inactive	inactive	inactive	inactive	inactive	–
Cc1cn([C@H]2C=C[C@@H](CO)O2)c(=O)[nH]c1=O	inactive	inactive	inactive	inactive	–	inactive	inactive	inactive and 17.4 µM (active)	inactive
CC(C)NCC(O)c1ccc(O)c(O)c1 (stereo not drawn)	inactive	inactive	inactive	inactive	inactive	inactive	inactive	inactive	–
Oc1ccccc1	inactive	inactive	inactive	inactive	inactive	inactive	inactive	inactive and 11 µM (active)	–
CC(C)c1c(C(=O)Nc2ccccc2)c(-c2ccccc2)c(-c2ccc(F)cc2)n1CC[C@@H](O)C[C@@H](O)CC(=O)O	inactive	inactive	inactive	inactive	–	inactive	inactive	inactive	1.86 µM (active) and 11.4 µM (active) and 2.66 µM (active)
CC(O)(P(=O)(O)O)P(=O)(O)O	inactive	inactive	inactive	inactive	inactive	inactive	inactive	inactive	–
CC(=O)CCC(=O)O	inactive	inactive	inactive	inactive	–	inactive	inactive	inactive	inactive
Cc1cc(=O)oc2cc(O)ccc12	inactive	inactive	49 µM (active) and 19 µM (active)	inactive	inactive	inactive	inactive	43.6 µM (active)	–
NS(=O)(=O)O	inactive	inactive	inactive	inactive	inactive	inactive	inactive	inactive	–
CN1CCc2cccc3c2[C@H]1Cc1ccc(O)c(O)c1-3	49.5 µM (active) and 11.5 µM (active)	inactive	inactive	inactive	69.3 µM (active)	inactive	inactive	inactive	–
O=S1(=O)OC(c2ccc(O)cc2)(c2ccc(O)cc2)c2ccccc21	inactive	inactive	inactive	inactive	inactive	inactive	inactive	inactive	–
CCCC[P+](CCCC)(CCCC)CCCC	inactive	inactive	inactive	inactive	inactive	inactive	inactive	inactive	–
O=C1NC(=O)C(c2ccccc2)(c2ccccc2)N1	inactive	inactive	inactive	inactive	–	inactive	inactive	inactive	inactive
NC1CCCCC1	inactive	inactive	inactive	inactive	–	inactive	inactive	inactive	inactive
CCCCCCc1ccc(O)cc1O	49 µM (active)	inactive	inactive	inactive	–	43.8 µM (active) and inactive	–	inactive	–
CC1(C)S[C@@H]2[C@H](NC(=O)[C@H](N)c3ccccc3)C(=O)N2[C@H]1C(=O)O	inactive	inactive	inactive	inactive	–	inactive	inactive	inactive	–
OC[C@H]1O[C@H](O[C@]2(CCl)O[C@H](CCl)[C@@H](O)[C@@H]2O)[C@H](O)[C@@H](O)[C@H]1Cl	inactive	inactive	inactive	inactive	–	inactive	inactive	inactive	–
CCc1nc(N)nc(N)c1-c1ccc(Cl)cc1	–	inactive	inactive	inactive	–	inactive	–	inactive	inactive
O=C(O)CC(O)C(=O)O (stereo not drawn)	inactive	inactive	inactive	inactive	–	inactive	inactive	inactive	inactive
Cc1cccc(C)c1	inactive	inactive	inactive	inactive	–	inactive	inactive	inactive	–
CCCCCCCCCCCC[N+](C)(C)Cc1ccccc1	19.1 µM (active) and 15 µM (active) and 21.3 µM (active)	53.9 µM (active) and 47.4 µM (active) and 23.9 µM (active)	–	17 µM (active) and 21.2 µM (active) and 26.8 µM (active)	–	23.9 µM (active)	–	–	47.6 µM (active) and 21.1 µM (active)
COc1ccc(CN(CCN(C)C)c2ccccn2)cc1	inactive	inactive	inactive	inactive	–	inactive	–	inactive	–

Structure (SMILES)	Potency [1]	Potency [2]	Potency [3]	Potency [4]	Potency [5]	Potency [6]	Potency [7]	Potency [8]	Potency [9]
Cc1ncc([N+](=O)[O-])n1C	inactive	inactive	inactive	inactive	–	inactive	inactive	inactive	–
CCCCCCCC(=O)OCC(COC(=O)CCCCCCC)OC(=O)CCCCCCC	inactive	inactive	inactive	inactive	–	inactive	inactive	inactive	inactive
Cc1cc(C)nc(NS(=O)(=O)c2ccc(N)cc2)n1	inactive	inactive	inactive	inactive	–	inactive	inactive	14 µM (active) and inactive	–
CC(=O)Nc1c(I)c(NC(C)=O)c(I)c(C(=O)O)c1I	–	inactive	inactive	inactive	–	inactive	inactive	inactive	–
CCCCC(CC)C(=O)O (stereo not drawn)	inactive	inactive	inactive	inactive	–	inactive	inactive	inactive	–
CCCCC1(COC(=O)CCC(=O)O)C(=O)N(c2ccccc2)N(c2ccccc2)C1=O	inactive	inactive	inactive	inactive	–	inactive	inactive	inactive	–
COc1ccc2c(c1)c(CC(=O)O)c(C)n2C(=O)c1ccc(Cl)cc1	inactive	inactive	inactive	inactive	–	inactive	inactive	–	–
CN(C)C(=S)SC(=S)N(C)C	inactive	5.02 µM (active) and 977 nM (active) and 6.74 µM (active)	–	inactive	2.37 µM (active)	11.2 µM (active) and 5.49 µM (active) and 16.9 µM (active)	–	–	–
CCCCCCCCCCCCCCCC[N+](C)(C)Cc1ccccc1	45 µM (active) and 17.7 µM (active) and 21.3 µM (active)	56.7 µM (active) and 49.8 µM (active) and 21.3 µM (active)	–	25.3 µM (active) and 39.6 µM (active)	70.8 µM (active) and 55.5 µM (active) and 29.8 µM (active)	40.1 µM (active) and 49.8 µM (active) and 23.9 µM (active)	–	–	–
O=C1OC2(c3ccccc31)c1cc(Br)c(O)c(Br)c1Oc1c2cc(Br)c(O)c1Br	inactive	inactive	–	inactive	–	inactive	inactive	–	inactive
CCCCOC(=O)c1ccc(O)cc1	inactive	inactive	inactive	inactive	–	inactive	inactive	inactive	–
CC(C)C(=O)Nc1ccc([N+](=O)[O-])c(C(F)(F)F)c1	inactive	inactive	inactive	inactive	–	inactive	inactive	inactive	28.1 µM (active) and 10.9 µM (active) and 33.5 µM (active)
C=C(C)C(=O)OCC(C)O (stereo not drawn)	inactive	inactive	inactive	inactive	–	inactive	inactive	inactive	–
O=C1c2c(O)cccc2Cc2cccc(O)c21	inactive	inactive	–	inactive	inactive	inactive	inactive	inactive	–
Nc1ccc(S(N)(=O)=O)cc1	inactive	inactive	inactive	inactive	–	inactive	inactive	5.52 µM (active) and inactive	–
CNNCc1ccc(C(=O)NC(C)C)cc1	inactive	inactive	inactive	inactive	–	inactive	inactive	inactive	–
C[C@](N)(Cc1ccc(O)c(O)c1)C(=O)O	inactive	inactive	inactive	inactive	–	inactive	inactive	inactive	–
O=c1[nH]cc(F)c(=O)[nH]1	inactive	inactive	inactive	inactive	–	inactive	inactive	28.2 µM (active)	–
Cc1ccc(S(=O)(=O)O)cc1	inactive	inactive	inactive	inactive	–	inactive	inactive	inactive	–
Nc1c2c(nc3ccccc13)CCCC2	inactive	inactive	–	inactive	inactive	inactive	inactive	inactive	–
CC/C(=C(\c1ccccc1)c1ccc(OCCN(C)C)cc1)c1ccccc1	inactive and 15.6 µM (active) and 21.3 µM (active)	26.8 µM (active) [middle of 5 runs]	–	49 µM (active) [middle of 4 runs]	–	23.9 µM (active) [middle of 5 runs]	–	–	–
